Data as given in PubChem BioAssay (NCI).
The panel holds about 83,000 compounds, 20% with a hit somewhere; the sample as a whole holds those more often.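 Single-concentration screen, 48 h exposure, 96-well plates. Endpoint: percent growth. Below 10 = active.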 Activity calls are given as the source filed them.

Columns and labels:
Experiment in all cases: NCI-60 one-dose screen, 48 h (100 = growth as untreated, 0 = no growth, -100 = all killed)
Conditions in all cases: 10 µM
NCI-H23 lung = test system: NCI-H23 lung
NCI-H226 lung = test system: NCI-H226 lung
NCI-H322M lung = test system: NCI-H322M lung
HOP-62 NSCLC = test system: HOP-62 NSCLC
NCI-H460 lung = test system: NCI-H460 lung
NCI-H522 lung = test system: NCI-H522 lung
A549/ATCC NSCLC = test system: A549/ATCC NSCLC
786-0 renal = test system: 786-0 renal
COLO 205 colon = test system: COLO 205 colon
DU-145 prostate = test system: DU-145 prostate
K-562 leukemia = test system: K-562 leukemia
MDA-MB-231 breast = test system: MDA-MB-231 breast
RXF 393 renal = test system: RXF 393 renal
SF-268 CNS = test system: SF-268 CNS
SF-295 CNS = test system: SF-295 CNS
SF-539 CNS = test system: SF-539 CNS
UACC-257 melanoma = test system: UACC-257 melanoma
M14 melanoma = test system: M14 melanoma
HCT-15 colon = test system: HCT-15 colon
MALME-3M melanoma = test system: MALME-3M melanoma

Measured: growth

CCc1ccc2c(c1)N(CCO)C1=C(C(=O)OC1)C2c1cc(OC)c(OC)c(OC)c1 (centres undefined)
inactive: NCI-H23 lung 19.5% | NCI-H322M lung 13.7% | HOP-62 NSCLC 28.8% | A549/ATCC NSCLC 16.3% | 786-0 renal 20.2% | K-562 leukemia 10.5% | RXF 393 renal 53.4% | SF-268 CNS 21.7% | UACC-257 melanoma 50.5% | M14 melanoma 10.2%
active: NCI-H226 lung 3.03% | NCI-H460 lung 2.43% | NCI-H522 lung -40.4% | COLO 205 colon -69.3% | DU-145 prostate -28.3% | MDA-MB-231 breast -28% | SF-295 CNS -28.4% | SF-539 CNS -9.69% | HCT-15 colon 6.93%

c1ccc2c(c1)oc1c3c(ccc12)NCCC3
inactive: NCI-H23 lung 86% | NCI-H226 lung 90.9% | NCI-H322M lung 91.8% | HOP-62 NSCLC 97.6% | NCI-H460 lung 99% | NCI-H522 lung 80.9% | A549/ATCC NSCLC 90.3% | 786-0 renal 90.5% | COLO 205 colon 114% | DU-145 prostate 103% | K-562 leukemia 98.4% | MDA-MB-231 breast 90.2% | RXF 393 renal 107% | SF-268 CNS 96.1% | SF-295 CNS 118% | SF-539 CNS 93.4% | UACC-257 melanoma 95.4% | M14 melanoma 109% | HCT-15 colon 81.1%

COc1ccc2c(c1)C(=O)c1c-2c(OCCN(C)C)nc2cc(OC)c(OC)cc12
inactive: NCI-H23 lung 53.1% | NCI-H226 lung 58% | NCI-H322M lung 57.2% | HOP-62 NSCLC 36.1% | NCI-H460 lung 36.6% | NCI-H522 lung 42.1% | A549/ATCC NSCLC 47.8% | 786-0 renal 79.1% | COLO 205 colon 66.5% | DU-145 prostate 52% | K-562 leukemia 62% | MDA-MB-231 breast 72.3% | RXF 393 renal 70.4% | SF-268 CNS 41% | SF-295 CNS 21.5% | SF-539 CNS 71.9% | UACC-257 melanoma 103% | M14 melanoma 88.8% | HCT-15 colon 76.8%

CCN(CC)CCC(=O)Nc1cccc2c1C(=O)c1c(c(O)c3ccccc3c1O)C2=O
active: 786-0 renal 4.91%
inactive: NCI-H23 lung 62% | NCI-H226 lung 29% | NCI-H322M lung 56.7% | HOP-62 NSCLC 47.9% | NCI-H460 lung 15.5% | NCI-H522 lung 46.4% | A549/ATCC NSCLC 33.7% | COLO 205 colon 51.3% | DU-145 prostate 51.2% | K-562 leukemia 23.3% | MALME-3M melanoma 61.6% | RXF 393 renal 58.4% | SF-268 CNS 56.9% | SF-295 CNS 25.7% | SF-539 CNS 38% | UACC-257 melanoma 85.6% | M14 melanoma 70.8% | HCT-15 colon 51.9%

O=C(O)c1ccc(Cl)cc1Nc1ccc(F)cc1
inactive: NCI-H23 lung 92.7% | NCI-H226 lung 82.3% | NCI-H322M lung 38.1% | HOP-62 NSCLC 96.7% | NCI-H460 lung 76.8% | NCI-H522 lung 82.6% | A549/ATCC NSCLC 86.4% | 786-0 renal 68.6% | COLO 205 colon 95.7% | DU-145 prostate 87.1% | K-562 leukemia 75.4% | MDA-MB-231 breast 70.4% | RXF 393 renal 92.7% | SF-268 CNS 62.4% | SF-295 CNS 73% | SF-539 CNS 93.8% | UACC-257 melanoma 97.6% | M14 melanoma 77.6% | HCT-15 colon 53.7%

COc1ccc2c(c1)C(=O)c1c-2c(OCCN2CCCCC2)nc2ccc(OC)cc12
inactive: NCI-H23 lung 12.6% | NCI-H226 lung 23.9% | HOP-62 NSCLC 24.4% | NCI-H522 lung 25.1% | A549/ATCC NSCLC 11.6% | 786-0 renal 18% | COLO 205 colon 28% | DU-145 prostate 11.3% | K-562 leukemia 11.2% | MDA-MB-231 breast 66.5% | RXF 393 renal 47.3% | SF-268 CNS 28.1% | SF-539 CNS 20.9% | UACC-257 melanoma 32.3% | M14 melanoma 22.9% | HCT-15 colon 26.2%
active: NCI-H322M lung 5.72% | NCI-H460 lung -50.7% | SF-295 CNS 2.81%

ClC(Cl)(Cl)c1nc2nccnc2[nH]1
inactive: NCI-H23 lung 108% | NCI-H226 lung 98.6% | NCI-H322M lung 90% | HOP-62 NSCLC 102% | NCI-H460 lung 102% | NCI-H522 lung 95.4% | A549/ATCC NSCLC 101% | 786-0 renal 103% | COLO 205 colon 114% | DU-145 prostate 112% | K-562 leukemia 101% | MALME-3M melanoma 102% | RXF 393 renal 111% | SF-268 CNS 113% | SF-295 CNS 78.9% | SF-539 CNS 99.6% | UACC-257 melanoma 108% | M14 melanoma 103% | HCT-15 colon 103%

O=C(NC(Cc1ccc(O)cc1)C(=O)N=Nc1c(O)[nH]c2ccccc12)c1ccccc1 (centres undefined)
inactive: NCI-H23 lung 95% | NCI-H226 lung 100% | NCI-H322M lung 102% | HOP-62 NSCLC 93.3% | NCI-H460 lung 107% | NCI-H522 lung 97.1% | A549/ATCC NSCLC 99.5% | 786-0 renal 98.9% | COLO 205 colon 109% | DU-145 prostate 108% | K-562 leukemia 107% | MDA-MB-231 breast 110% | RXF 393 renal 108% | SF-268 CNS 97.8% | SF-295 CNS 97.4% | SF-539 CNS 98.3% | UACC-257 melanoma 97.5% | M14 melanoma 94% | HCT-15 colon 103%

NC(=O)SCC(=O)Nc1ccc(S(N)(=O)=O)cc1
inactive: NCI-H23 lung 106% | NCI-H226 lung 93% | NCI-H322M lung 121% | HOP-62 NSCLC 101% | NCI-H460 lung 108% | NCI-H522 lung 105% | A549/ATCC NSCLC 103% | 786-0 renal 107% | COLO 205 colon 107% | DU-145 prostate 112% | K-562 leukemia 108% | MDA-MB-231 breast 106% | RXF 393 renal 99% | SF-268 CNS 106% | SF-295 CNS 107% | SF-539 CNS 100% | UACC-257 melanoma 101% | M14 melanoma 105% | HCT-15 colon 109%

N=c1c2c(-c3ccccc3)c(-c3ccccc3)n(Cc3ccccc3)c2ncn1CCCO
inactive: NCI-H23 lung 45.7% | NCI-H226 lung 46.1% | NCI-H322M lung 34.4% | HOP-62 NSCLC 52.9% | NCI-H522 lung 27.8% | A549/ATCC NSCLC 17.3% | 786-0 renal 48.3% | DU-145 prostate 34.5% | MDA-MB-231 breast 39% | RXF 393 renal 12.7% | SF-268 CNS 41.4% | SF-295 CNS 88.3% | SF-539 CNS 54.1% | M14 melanoma 43.4% | HCT-15 colon 28.1%
active: NCI-H460 lung 8.17% | COLO 205 colon -5.84% | K-562 leukemia -0.624% | UACC-257 melanoma -24.9%

CCCCCCCCCCCCCCCCN(C(C)c1ccccc1)S(=O)(=O)c1ccc(OC)c(N)c1 (centres undefined)
inactive: NCI-H23 lung 93.7% | NCI-H226 lung 108% | NCI-H322M lung 128% | HOP-62 NSCLC 117% | NCI-H460 lung 107% | NCI-H522 lung 90.5% | A549/ATCC NSCLC 107% | 786-0 renal 124% | COLO 205 colon 123% | DU-145 prostate 116% | K-562 leukemia 89.9% | MDA-MB-231 breast 122% | RXF 393 renal 131% | SF-268 CNS 108% | SF-295 CNS 116% | SF-539 CNS 116% | UACC-257 melanoma 108% | M14 melanoma 115% | HCT-15 colon 115%

COc1cc(C2CC(c3ccc(Nc4ccnc5cc(Cl)ccc45)cc3)=NN2c2ccc(Cl)cc2)cc(OC)c1OC (centres undefined)
inactive: NCI-H23 lung 74.4% | NCI-H226 lung 82.9% | NCI-H322M lung 75.8% | HOP-62 NSCLC 46.8% | NCI-H460 lung 43.4% | A549/ATCC NSCLC 44.6% | 786-0 renal 68.8% | COLO 205 colon 75.7% | DU-145 prostate 64% | MDA-MB-231 breast 42.6% | RXF 393 renal 60.4% | SF-268 CNS 48.5% | SF-295 CNS 28.8% | SF-539 CNS 59.3% | UACC-257 melanoma 61.3% | M14 melanoma 38.2% | HCT-15 colon 45.4%
active: NCI-H522 lung 9.33% | K-562 leukemia 6.22%

Cc1cc(C)c2c(n1)sc1c(Nc3ccc(Cl)cc3)ncnc12
inactive: NCI-H322M lung 32% | NCI-H522 lung 16.1% | A549/ATCC NSCLC 18.2% | COLO 205 colon 10.6% | K-562 leukemia 46.2% | MDA-MB-231 breast 32.1% | SF-295 CNS 10.6% | UACC-257 melanoma 20.3% | HCT-15 colon 31%
active: NCI-H23 lung 4.49% | NCI-H226 lung 1.79% | HOP-62 NSCLC 5.01% | NCI-H460 lung 5.8% | 786-0 renal -3.32% | DU-145 prostate 6.73% | RXF 393 renal 1.12% | SF-268 CNS 0.138% | SF-539 CNS -49.5% | M14 melanoma -48.3%

COc1ccc2c(c1)sc1nc(-c3ccccc3)c(-c3ccc(O)c(OC)c3)n12
inactive: NCI-H23 lung 88.2% | NCI-H226 lung 94.1% | NCI-H322M lung 89.7% | HOP-62 NSCLC 79.1% | NCI-H460 lung 69.8% | NCI-H522 lung 76.4% | A549/ATCC NSCLC 64.2% | 786-0 renal 84.9% | COLO 205 colon 71.4% | DU-145 prostate 107% | K-562 leukemia 30.7% | MDA-MB-231 breast 90.7% | RXF 393 renal 104% | SF-268 CNS 88.7% | SF-295 CNS 81.2% | SF-539 CNS 86.9% | UACC-257 melanoma 83.8% | M14 melanoma 38.1% | HCT-15 colon 47.1%

CCN(CC)CCN1CC(=O)Nc2cc(Cl)ccc21
inactive: NCI-H23 lung 101% | NCI-H226 lung 95.1% | NCI-H322M lung 104% | HOP-62 NSCLC 103% | NCI-H460 lung 104% | NCI-H522 lung 92.7% | A549/ATCC NSCLC 102% | 786-0 renal 115% | COLO 205 colon 102% | DU-145 prostate 120% | K-562 leukemia 120% | MDA-MB-231 breast 116% | RXF 393 renal 122% | SF-268 CNS 108% | SF-295 CNS 103% | SF-539 CNS 105% | UACC-257 melanoma 102% | M14 melanoma 93.9% | HCT-15 colon 107%

COc1ccc(-c2ccc3cc(C(=O)Nc4ccc(O)c(C(=O)/C=C/c5cc(OC)c(OC)c(OC)c5)c4)ccc3c2)cc1
inactive: NCI-H23 lung 94.3% | NCI-H226 lung 82.5% | NCI-H322M lung 100% | HOP-62 NSCLC 114% | NCI-H460 lung 95.9% | NCI-H522 lung 87.7% | A549/ATCC NSCLC 92.6% | 786-0 renal 102% | COLO 205 colon 109% | DU-145 prostate 102% | K-562 leukemia 59% | MDA-MB-231 breast 85.6% | RXF 393 renal 93% | SF-268 CNS 105% | SF-295 CNS 101% | SF-539 CNS 103% | UACC-257 melanoma 97.9% | M14 melanoma 89.1% | HCT-15 colon 80.4%
